The source of these data is PubChem BioAssay (NCATS).

Values joined by “and” are separate entries in the source; they are usually repeats but may differ in a detail not shown here. Identical values can stand only once. Records with an inconclusive call do not appear. Where a call stands in place of a potency, no number is given. Active and inactive are the calls of the source. The call rests on the fitted dose curve; in most records, active means well fitted curve in the direction sought with a large enough effect; inconclusive means small, poorly fitted or top-dose-only effect, or another doubt; inactive means no such curve, though single readings can be large; an effect the other way counts as inactive or inconclusive.

In one test the target is Furin (Homo sapiens) (UniProt P09958). The experiment in a line: Furin counterscreen qHTS for Zika virus inhibitors (AID 1347149). Further: nearly all actives have a fitted effect of over 70% in size. Further: potency means the concentration at half of the fitted maximal effect. In short, it runs like this: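 Counterscreen measures cleavage of 2 microM BOC-RVRR-AMC, below its ~15 microM Km, by 5 nM full-length human furin at pH 7.0 after a 15-min compound preincubation. Inhibition derives from the 15-min fluorescence increase at 37C.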
Background: The purpose of a counterscreen is to sort out artefacts and off-target activity.

For test [1], the system named is Zika virus NS2B-NS3 protease (unlinked). Briefly: Optimization of GU AMC qHTS for Zika virus inhibitors: Unlinked NS2B-NS3 protease assay (AID 1347151). Further: nearly all actives have a fitted effect of over 80% in size. Further: potency means the concentration at half of the fitted maximal effect. The method, boiled down: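 Percent inhibition is derived from the 15-min change in AMC fluorescence, normalized against no-inhibitor and no-enzyme controls, then fitted to a 4-parameter Hill curve. Aprotinin was the intraplate control.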
On the technique in general: qHTS replaces the single test concentration by a dilution series.

Test [2] is described as follows: Confirmatory screen GU Rhodamine qHTS for Zika virus inhibitors qHTS (AID 1347157). Further: potency means the concentration at half of the fitted maximal effect; nearly all actives have a fitted effect of over 70% in size. Particulars: purified enzyme assay, Rhodamine110 substrate fluorescence, 15 min. The method, boiled down: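 Enzyme 25 nM in Tris-HCl pH 8.0 + 0.01% Tween 20; compounds up to 114 microM, 15 min RT dark; + Rhod110 substrate 1.5 microM; read t0 and 15 min; delta fluorescence → % inhibition → 4-parameter Hill fit.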

The target of test [3] is N-terminal Xaa-Pro-Lys N-methyltransferase 1 (Homo sapiens) (UniProt Q9BV86). Briefly: qHTS Assay for Inhibitors of N-terminal methyltransferase 1 (NTMT1): LOPAC validation of the NTMT1 SAHH-coupled ThioGlo3 Assay (AID 1347143).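 Further: SAH from peptide methylation measured as thiol fluorescence via SAHH coupling and ThioGlo3; potency means the concentration at half of the fitted maximal effect; nearly all actives have a fitted effect of over 70% in size.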 In short, it runs like this: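 In this qHTS pilot against the LOPAC set, 125nM NTMT1 met compounds tested at multiple concentrations, and fluorescence was normalized to background.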

The test system of test [4] is Zika virus NS2B-NS3 protease (linked construct). Briefly: Confirmatory screen NINDS AMC qHTS for Zika virus inhibitors (AID 1347152). Further: nearly all actives have a fitted effect of over 70% in size. Further: potency means the concentration at half of the fitted maximal effect. In short, it runs like this:
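In this dose-response qHTS, AMC release from 10 microM Bz-Nle-KRR-AMC by 1 nM linked protease is measured over 15 minutes (about 20% conversion) at pH 8.0. Percent inhibition is fitted to a 4-parameter Hill curve.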

The subject of test [5] is Zika virus NS2B-NS3 protease (unlinked complex). Briefly: Confirmatory screen GU AMC qHTS for Zika virus inhibitors (AID 1347153). Further: nearly all actives have a fitted effect of over 70% in size. The method, boiled down: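 Noncovalent NS2B hydrophilic domain/NS3 protease complex (25 nM) in 10 mM Tris-HCl pH 8.0, 0.01% Tween 20 was preincubated 15 min at room temperature with compounds. Then 10 µM AMC substrate (Km 18.3 µM) was added; fluorescence was read over 15 min and fitted to a 4-parameter Hill equation.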

The subject of test [6] is Zika virus NS2B-NS3 protease. Briefly: Primary screen GU AMC qHTS for Zika virus inhibitors (AID 1347154). Further: nearly all actives have a fitted effect of over 70% in size. In short, it runs like this: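 Unlinked Zika NS2B hydrophilic domain/NS3 protease domain noncovalent complex (25 nM final) in 10 mM Tris-HCl pH 8.0, 0.01% Tween 20, with AMC peptide substrate. Fluorescence (ex 340, em 450 nm) change over 15 min, room temperature; percent inhibition fitted to 4-parameter Hill equation.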

Chain of Furin (Homo sapiens) (P09958 whole entry, looked up): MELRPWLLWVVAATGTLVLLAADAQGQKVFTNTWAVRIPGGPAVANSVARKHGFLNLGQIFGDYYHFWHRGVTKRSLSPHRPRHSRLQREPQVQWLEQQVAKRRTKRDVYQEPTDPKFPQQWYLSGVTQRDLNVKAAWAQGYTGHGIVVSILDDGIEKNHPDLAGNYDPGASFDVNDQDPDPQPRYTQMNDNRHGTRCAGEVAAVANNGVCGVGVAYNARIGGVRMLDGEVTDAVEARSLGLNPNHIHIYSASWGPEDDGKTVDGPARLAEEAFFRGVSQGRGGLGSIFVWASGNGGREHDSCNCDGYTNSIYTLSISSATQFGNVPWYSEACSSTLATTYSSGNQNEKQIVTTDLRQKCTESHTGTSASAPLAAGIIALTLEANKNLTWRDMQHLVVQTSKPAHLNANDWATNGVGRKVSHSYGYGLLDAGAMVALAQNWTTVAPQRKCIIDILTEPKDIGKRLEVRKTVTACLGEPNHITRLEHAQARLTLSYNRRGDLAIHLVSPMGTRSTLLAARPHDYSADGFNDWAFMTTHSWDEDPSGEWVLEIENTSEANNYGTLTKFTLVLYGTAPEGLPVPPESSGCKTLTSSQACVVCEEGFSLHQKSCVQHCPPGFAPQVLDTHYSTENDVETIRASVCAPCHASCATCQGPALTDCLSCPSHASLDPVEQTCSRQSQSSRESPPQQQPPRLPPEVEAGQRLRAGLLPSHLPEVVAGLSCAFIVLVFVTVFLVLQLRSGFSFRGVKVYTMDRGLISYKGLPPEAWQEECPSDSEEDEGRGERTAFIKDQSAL
Chain of N-terminal Xaa-Pro-Lys N-methyltransferase 1 (Homo sapiens) (Q9BV86 whole entry, looked up): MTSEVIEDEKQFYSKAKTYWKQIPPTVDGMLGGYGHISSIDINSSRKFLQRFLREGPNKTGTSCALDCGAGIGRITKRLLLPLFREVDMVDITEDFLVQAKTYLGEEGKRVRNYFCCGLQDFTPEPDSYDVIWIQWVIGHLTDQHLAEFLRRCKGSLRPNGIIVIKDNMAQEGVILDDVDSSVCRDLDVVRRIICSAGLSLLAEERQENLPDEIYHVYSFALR

Consider `O=c1c(O)c(-c2ccc(O)cc2O)oc2cc(O)cc(O)c12`, for which, in the test with Furin (Homo sapiens), the Potency entry is “inactive”. Also, the Potency in test [1] was 11.9 µM (active); in test [2], 20 µM (active). With `Cc1c(OCC(F)(F)F)ccnc1CS(=O)c1nc2ccccc2[nH]1` (stereo not drawn), the Potency in test [3] was 50.1 µM (active). Moreover, the Potency result in test [4], in test [5] and in test [6] was “inactive” throughout. For the molecule `COc1c(O)cc2c(c1O)[C@@H]1O[C@H](CO)[C@@H](O)[C@H](O)[C@H]1OC2=O`, the Potency result in test [6] was “inactive”. Take `Cc1cc2cc3c(C)cc(=O)oc3c(C)c2o1`: the Potency entry in test [6] was “inactive”. Take `COc1ccc2cc([C@H](C)C(=O)O)ccc2c1`: the Potency in test [1] was 23.8 µM (active). Besides, the Potency result in test [6] was “inactive”. As for `COc1c2occc2cc2ccc(=O)oc12`, in the test with Furin (Homo sapiens), the Potency entry was “inactive”. On to `CC1=C(C)C(=O)C(C(CCCCCC(=O)O)c2ccccc2)=C(C)C1=O` (stereo not drawn), for which the Potency entry in test [6] was “inactive”. Same read-out and setting: for `COCCCOc1ccnc(CS(=O)c2nc3ccccc3[nH]2)c1C` (stereo not drawn) the value was “inactive”; for `NC(=O)Cc1cccc(C(=O)c2ccccc2)c1N`, “inactive”. Regarding `O=c1cc(N2CCOCC2)oc2c(-c3ccccc3)cccc12`, the Potency in test [1] is 26.7 µM (active). Also, the Potency entry in test [6] was “inactive”. `CN(C)CCc1c[nH]c2ccc(Cn3cncn3)cc12`: the Potency result in test [6] is “inactive”. On the same count and under the same terms, for `Nc1ccc(S(N)(=O)=O)cc1` the value was “inactive”; for `O=C(O)CCNC(=O)c1ccc(N=Nc2ccc(O)c(C(=O)O)c2)cc1`, “inactive”. With `COC(=O)C1=C(C)NC(C)=C(C(=O)OCCCN2CCC(c3ccccc3)(c3ccccc3)CC2)C1c1cccc([N+](=O)[O-])c1` (stereo not drawn), the Potency result in test [6] is “inactive”. With `Cc1cc(Cl)ccc1OCCCC(=O)NO`, the Potency entry in test [1] and in test [6] was “inactive” throughout. Regarding `O=C(O)c1cn(-c2ccc(F)cc2)c2cc(N3CCNCC3)c(F)cc2c1=O`, the Potency with Furin (Homo sapiens) was 24.1 µM (active); in test [4], 24.1 µM (active) and 27.1 µM (active). Turning to `CN(C)CCCC1(c2ccc(F)cc2)OCc2cc(C#N)ccc21` (stereo not drawn), the Potency entry in test [1] and in test [6] was “inactive” each time. On to `Cc1ncc([N+](=O)[O-])n1CC(C)O` (stereo not drawn), for which the Potency result in test [6] was “inactive”. As to `CCOC(=O)C(C)Oc1cccc2c(=O)n(CC(=O)Nc3ccc4c(c3)OCCO4)ccc12` (stereo not drawn), the Potency in test [1] was 21.2 µM (active). In addition, the Potency entry in test [6] was “inactive”. With `S=c1nc[nH]c2nc[nH]c12`, the Potency result (with Furin (Homo sapiens); in test [1]) was “inactive” throughout. Turning to `Cc1cccc(C#Cc2ccccc2)n1`, the Potency entry in test [1] and in test [6] was “inactive” each time. For `N[C@@H](Cc1cc(I)c(Oc2cc(I)c(O)c(I)c2)c(I)c1)C(=O)O`, the Potency entry with Furin (Homo sapiens) was “inactive”. The Potency in test [2] was 6.1 µM (active). For the molecule `O=C(O)c1cc(=O)c2c(OCC(O)COc3cccc4oc(C(=O)O)cc(=O)c34)cccc2o1`, the Potency result in test [6] was “inactive”. On the same count and under the same terms, for `CCCc1cc(=O)[nH]c(=S)[nH]1` the value was “inactive”.
